# Source: ChEMBL document CHEMBL1157539, “Thousands of chemical starting points for antimalarial lead identification” (Nature, 2010)
# Key:
# Format in all cases: functional
# [1] = system: Plasmodium falciparum; test: GSK_TCMDC: Inhibition of Plasmodium falciparum 3D7 in whole red blood cells, using parasite LDH activity as an index of growth. Test compounds present at 2uM
# [2] = system: Plasmodium falciparum; test: GSK_TCMDC: Inhibition of Plasmodium falciparum Dd2 in whole red blood cells, using parasite LDH activity as an index of growth. Test compounds present at 2uM
# [3] = system: HepG2; test: GSK_TCMDC: Percent inhibition of human HepG2 cell line. Test compounds present at 10uM.
SMILES,Inhibition [1],Inhibition [2],Inhibition [3]
Cc1ccc(S(=O)(=O)O)cc1.N=C(NCCc1c[nH]c2ccccc12)NCc1ccccc1Cl,83%,45%,16%
COc1cccc(Cc2cnc3nc(N)nc(N)c3c2C)c1,94%,76%,57%
CC(C)(C)c1cc(C(=O)Nc2cccnc2)cc(C(=O)Nc2cccnc2)c1,95%,35%,0%
COc1ccc(C(=O)NCCCCN2CCC(c3ccc4c(c3OC)CCCC4)CC2)cc1-c1ccc(C(F)(F)F)cc1,100%,56%,67%
Cc1cc2nc(-c3ccc(C(=O)NC4CCN(Cc5ccccc5)CC4)s3)[nH]c2cc1C,99%,82%,33%
CN1CCC(Oc2ccc(CN3CC[C@H](NC(=O)c4cc(F)cc(F)c4)C3)c3ccccc23)C1.O=C(O)C(F)(F)F (stereo not given in full),98%,23%,26%
CCCNCc1ccc(-c2ccc(CN(Cc3cnc(C)cn3)C(=O)CC#N)cc2)nc1.O=C(O)C(F)(F)F,92%,0%,4%
CC(=O)Nc1cccc(C(=O)Nc2ccc(-c3cccc(-c4nc5cc(C(F)(F)F)ccc5[nH]4)c3)cc2)c1,100%,85%,81%
CCCCC(=O)NC(c1cccs1)c1cc(Cl)c2cccnc2c1O (stereo not given),93%,90%,50%
CC(C)CNC(=O)c1cncc(-c2ccc(CNC3Cc4ccccc4C3)cc2)c1.O=C(O)C(F)(F)F,99%,37%,5%
CCOC(=O)c1ccc(NC(=O)N(Cc2ccc(-c3ccc(CN4CCNCC4)cc3)cc2)Cc2cccnc2)cc1.O=C(O)C(F)(F)F,94%,34%,13%
CCCCCCCC1CC(CC(=O)Nc2ccnc3ccc(OC)cc23)CN1 (stereo not given),90%,58%,22%
Br.CC1(C)NC(N)=NC(=N)N1OCCCNC(=O)c1ccc([N+](=O)[O-])cc1,92%,97%,57%
Cc1cc(NC(=O)CCCN2CCN(c3cccc(Cl)c3Cl)CC2)ccc1N1CCN(C(C)C)CC1.Cl,100%,53%,86%
Cc1oc(-c2ccc(Cl)cc2)cc1C(=O)NCCC1CCN(CCCCCNC(=O)/C=C/c2ccc(Cl)c(Cl)c2)CC1,100%,88%,100%
CC(=O)N1c2ccccc2C(C)=CC1(C)C,97%,11%,3%
CC(C)CCNc1nc(NCCCc2ccccc2)c2cc(O)ccc2n1,100%,95%,14%
CN(C)Cc1ccc(-c2ccc3ccnc(N)c3c2)cc1,100%,100%,20%
COc1ccc(C(=O)Nc2ccc(Nc3nc(C)cc(N(C)C)n3)cc2)c(OC)c1,100%,72%,34%
CCN(CC)CCN(Cc1ccc(-c2ccc(C(F)(F)F)cc2)cc1)C(=O)Cn1c(CCc2cc(F)c(F)cc2F)nc(=O)c2ccccc21.O=C(O)C(O)C(O)C(=O)O,99%,50%,39%

SMILES,Inhibition [1],Inhibition [2],Inhibition [3]
O=C(Nc1cccc(CN2CCN(Cc3ccc(O)cc3)CC2)c1)c1ccc(Cl)c(Cl)c1.O=C(O)C(F)(F)F,100%,95%,30%
COc1ccc(Cc2cnc3nc(N)nc(N)c3c2C)cc1.Cl,90%,96%,65%
O=C(O)C(F)(F)F.Oc1ccc(CCNc2nc(NCCCOc3ccccc3-c3cccc(C(F)(F)F)c3)nc(N3CCNCC3)n2)cc1,93%,5%,24%
CS(=O)(=O)CCNCc1cccc(-c2ccc3c(Nc4cc(O)c(Cl)cc4F)ccnc3c2)c1,100%,100%,9%
CN(C)c1ccc(C2(c3ccccc3)N=C(N)N(CCCc3ccccc3)C2=O)cc1.O=C(O)C(F)(F)F (stereo not given),99%,97%,4%
Cc1cccc2nc(-c3cccc(-c4cccc(NC(=O)Nc5ccc(F)c(F)c5F)c4)c3)[nH]c12,100%,99%,32%
COc1cccc(CN2CCCC(COC(c3ccc(F)cc3)c3ccc(F)cc3)C2)c1O (stereo not given),98%,100%,24%
O=C(NCCN1CCCc2ccccc21)C1CCN(c2nc(-c3ccc(Cl)cc3)no2)CC1,86%,62%,11%
Cn1cncc1-c1ccc2c(-c3ccsc3)cnc(N)c2c1,97%,72%,41%
Cc1c(Cl)ccc2sc(N3CCN(C(=O)c4ccc([N+](=O)[O-])o4)CC3)nc12,96%,93%,0%
CN(c1ncc(-c2cccc(CNCc3ccccc3O)c2)cn1)C1CCCCC1,95%,71%,12%
COc1cccc(NC(=O)Nc2cc(-c3ccc4[nH]ncc4c3)cc3c2CNC3=O)c1,98%,100%,3%
O=C(O)C(F)(F)F.O=S(=O)(NCCN1CCCC1)c1ccc(-c2ccc(CNCc3ccccc3)cc2)cc1F,83%,39%,35%
COc1ccc(NC(=O)Nc2cccc(-c3ccc(-c4nc5cc(C(F)(F)F)ccc5[nH]4)cc3)c2)cc1,100%,29%,46%
O=C(O)C(F)(F)F.O=c1[nH]ccc2nc(N[C@@H]3CCCNC3)nc(Nc3ccc(S(=O)(=O)N4CCOCC4)cc3)c12,96%,99%,13%
CCCNC(=O)C1Cc2c([nH]c3ccc(Br)cc23)C2(CCN(CCc3ccccc3)CC2)N1 (stereo not given),99%,49%,16%
Cc1cccc2nc(-c3cccc(-c4cccc(NC(=O)Nc5ccccc5)c4)c3)[nH]c12,100%,64%,8%
CC(C)CN(C)c1ncnc2c1nc(-c1cncc(C#N)c1)n2CCNCc1ccccc1.O=C(O)C(F)(F)F,86%,2%,4%
O=C(Nc1cccc(CN2CCCN(Cc3ccsc3)CC2)c1)c1ccc(Cl)c(Cl)c1.O=C(O)C(F)(F)F,98%,20%,36%
CCN1CCC(N(Cc2ccc(-c3ccc(C(F)(F)F)cc3)cc2)C(=O)Cn2c(CCc3cccc(F)c3F)cc(=O)c3ccccc32)C1.O=C(O)C(O)C(O)C(=O)O (stereo not given),93%,84%,43%

SMILES,Inhibition [1],Inhibition [2],Inhibition [3]
Cc1cc(-c2ccc(NC(=O)N3CCc4cc(Br)c(N5CCN(C)CC5)cc43)cc2)ccc1C#N,99%,56%,100%
CO/C(=C\C=C\c1cc2cc(Cl)c(Cl)cc2[nH]1)C(=O)NC1CCN(CCOc2ccccc2)CC1,100%,94%,35%
COc1ccc(Br)cc1/C=C/C(=O)Nc1ccc2c(c1)CCCN(C)C2,84%,10%,8%
O=C(O)C(F)(F)F.c1ccc(-c2ccc(CNCc3ccc(-c4cccc(-c5nc6ccccc6[nH]5)c4)cc3)s2)nc1,98%,80%,48%
COc1cc2c(cc1C(F)(F)F)N(C(=O)Nc1cccc(-c3ccc(CN(C)C)cc3)c1)CC2,100%,93%,95%
Cc1sc2ncnc(Sc3nc4ccccc4[nH]3)c2c1C,99%,100%,14%
O=C(/C=C/c1cc(C(F)(F)F)ccc1F)NCCCCCN1CCC(c2c[nH]c3ccccc23)CC1,88%,4%,39%
O=C(Nc1cccc(CN2CCCN(Cc3ccccc3)CC2)c1)c1ccc(Cl)c(Cl)c1.O=C(O)C(F)(F)F,95%,16%,23%
Br.N=c1sc2ccccc2n1CC(O)c1ccc(Cl)c(Cl)c1 (stereo not given),99%,74%,4%
CCc1cc2c(Sc3nnc(N)s3)ncnc2s1,99%,65%,0%
Cc1ccc(NC(=O)NC2CCN(CCCCCNC(=O)/C=C/c3ccc(Cl)c(Cl)c3)CC2)cc1,100%,19%,41%
CCOc1cc(C)c(C2CCN(CCCCNC(=O)c3ccc(NC(=O)c4ccc(Cl)cc4)cc3)CC2)cc1C,100%,87%,10%
CCCCc1ccc(-c2c(N)nc(N)nc2CC)cc1,95%,0%,63%
CC(=O)Nc1cccc(C(=O)Nc2ccc(-c3ccc(-c4nc5cccc(C)c5[nH]4)s3)cc2)c1,93%,20%,94%
O=C(NCCCCCN1CCC(c2c[nH]c3ccccc23)CC1)Nc1ccc(Cl)cc1Cl,99%,15%,71%
Cc1cc(-c2ccc(NC(=O)Nc3ccc4nccc(N5CCN(C)CC5)c4c3)cc2C)cc(C)n1.Cl,100%,76%,0%
COc1ccc2nccc([C@@H](O)CN3CCC(NC(=O)c4ccc5nc(-n6cccc6)sc5c4)CC3)c2c1,90%,40%,26%
CC(C)(CNCc1ccc(C(F)(F)F)cc1)c1nc(-c2ccnc(N)n2)c(-c2ccc(Cl)c(O)c2)[nH]1.Cl,100%,37%,32%
CN(C)CCNCc1nc(-c2ccc3c(Nc4ccc(Cl)cc4F)ccnc3c2)cs1,100%,100%,0%
CC(Oc1c(C2CCN(CCCCNC(=O)c3ccc(-c4ccc(C#N)cc4)cc3)CC2)ccc2c1CCCC2)C(N)=O (stereo not given),100%,83%,41%
